The whole screen tested about 5,500 compounds, of which about 2,000 (36%) were called active. Roughly 18% stayed inconclusive and do not appear here. Cut-off read from the data, not from the text of the source: active = normalized growth mostly below about 0.91 (no sharp cut-off); inconclusive = no clear call, values can overlap the other calls; inactive = mostly above about 0.92. This is one part of the list.
Experiment: chemical genetic growth profiling, strain panel (AID 1159580);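 note: tested at 20 µM; growth read once vehicle control cultures reached saturation at 30 °C; 1 = growth at the plate median or of vehicle wells; lower values mean less growth of the strain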
Conditions: growth OD

Measured: normalized growth

CC(=O)O[C@@H]1CC2C(C)(C)C(=O)C=C[C@]2(C)C2CC[C@@]3(C)[C@H](c4ccoc4)OC(=O)[C@H]4O[C@]43[C@@]21C (stereo partly drawn)
inactive: S. cerevisiae deletion strains, locus YJR066W, strain TOR1, hits give low values 0.932 | S. cerevisiae deletion strains, locus YKL009W, strain mrt4, hits give low values 1.07 | S. cerevisiae deletion strains, locus YKL068W, hits give low values 1 | S. cerevisiae deletion strains, locus YKL085W, strain MDH1 (second series), hits give low values 1.03 | S. cerevisiae deletion strains, locus YKL085W, strain MDH1, hits give low values 1.03 | S. cerevisiae deletion strains, locus YKL160W, strain elf1, hits give low values 1.02 | S. cerevisiae deletion strains, locus YKR001C, strain vps1, hits give low values 0.975 | S. cerevisiae deletion strains, locus YKR026C, strain gcn3, hits give low values 0.985 | S. cerevisiae deletion strains, locus YKR091W, strain srl3, hits give low values 1 | S. cerevisiae deletion strains, locus YLL001W, strain dnm1, hits give low values 0.972 | S. cerevisiae deletion strains, locus YLL026W, hits give low values 1.01 | S. cerevisiae deletion strains, locus YLL041C, strain sdh2, hits give low values 0.992 | S. cerevisiae deletion strains, locus YLR027C, strain aat2, hits give low values 1.02 | S. cerevisiae deletion strains, locus YLR039C, strain RIC1, hits give low values 0.877 | S. cerevisiae deletion strains, locus YLR058C, strain SHM2, hits give low values 1 | S. cerevisiae deletion strains, locus YLR102C, strain apc9, hits give low values 0.993 | S. cerevisiae deletion strains, locus YLR113W, strain HOG1, hits give low values 0.987 | S. cerevisiae deletion strains, locus YLR221C, strain rsa3, hits give low values 0.989 | S. cerevisiae deletion strains, locus YLR258W, strain gsy2, hits give low values 1.01 | S. cerevisiae deletion strains, locus YLR262C, strain YPT6 (second series), hits give low values 0.927 | S. cerevisiae deletion strains, locus YLR262C, strain YPT6, hits give low values 0.962 | S. cerevisiae deletion strains, locus YLR268W, strain sec22, hits give low values 1 | S. cerevisiae deletion strains, locus YLR320W, strain mms22, hits give low values 0.954 | S. cerevisiae deletion strains, locus YLR330W, strain CHS5, hits give low values 1.01 | S. cerevisiae deletion strains, locus YLR342W, strain FKS1 (second series), hits give low values 0.966 | S. cerevisiae deletion strains, locus YLR342W, strain FKS1, hits give low values 1.01 | S. cerevisiae deletion strains, locus YLR357W, strain rsc2, hits give low values 1.12 | S. cerevisiae deletion strains, locus YLR370C, strain arc18, hits give low values 1 | S. cerevisiae deletion strains, locus YLR371W, strain rom2, hits give low values 0.989 | S. cerevisiae deletion strains, locus YLR384C, strain iki3, hits give low values 1.02 | S. cerevisiae deletion strains, locus YLR418C, strain cdc73, hits give low values 1.04 | S. cerevisiae deletion strains, locus YML016C, strain PPZ1, hits give low values 0.999 | S. cerevisiae deletion strains, locus YML032C, strain rad52, hits give low values 0.993 | S. cerevisiae deletion strains, locus YML120C, strain ndi1, hits give low values 0.965 | S. cerevisiae deletion strains, locus YML124C, strain tub3, hits give low values 0.979 | S. cerevisiae deletion strains, locus YMR058W, strain fet3, hits give low values 0.983 | S. cerevisiae deletion strains, locus YMR078C, strain ctf18, hits give low values 0.983 | S. cerevisiae deletion strains, locus YMR125W, strain sto1, hits give low values 1.07 | S. cerevisiae deletion strains, locus YMR129W, hits give low values 1 | S. cerevisiae deletion strains, locus YMR205C, strain PFK2, hits give low values 0.981 | S. cerevisiae deletion strains, locus YMR223W, strain ubp8, hits give low values 1 | S. cerevisiae deletion strains, locus YMR231W, strain pep5, hits give low values 1.01 | S. cerevisiae deletion strains, locus YMR263W, strain SAP30, hits give low values 0.993 | S. cerevisiae deletion strains, locus YMR307W, strain GAS1, hits give low values 0.918 | S. cerevisiae deletion strains, locus YNL067W, strain RPL9B, hits give low values 1.01 | S. cerevisiae deletion strains, locus YNL071W, strain lat1, hits give low values 1 | S. cerevisiae deletion strains, locus YNL183C, strain NPR1, hits give low values 0.943 | S. cerevisiae deletion strains, locus YNL209W, strain ssb2, hits give low values 1.01 | S. cerevisiae deletion strains, locus YNL233W, strain BNI4, hits give low values 1.02 | S. cerevisiae deletion strains, locus YNL248C, strain rpa49, hits give low values 1.06 | S. cerevisiae deletion strains, locus YNL250W, strain rad50, hits give low values 1.01 | S. cerevisiae deletion strains, locus YNL271C, strain bni1, hits give low values 1 | S. cerevisiae deletion strains, locus YNL298W, strain CLA4, hits give low values 1 | S. cerevisiae deletion strains, locus YNL307C, strain MCK1, hits give low values 0.989 | S. cerevisiae deletion strains, locus YNL322C, strain KRE1 (second series), hits give low values 1.01 | S. cerevisiae deletion strains, locus YNL322C, strain KRE1, hits give low values 1 | S. cerevisiae deletion strains, locus YNR049C, strain mso1, hits give low values 1.01 | S. cerevisiae deletion strains, locus YNR052C, strain pop2, hits give low values 0.981 | S. cerevisiae deletion strains, locus YOL006C, strain TOP1, hits give low values 1.01 | S. cerevisiae deletion strains, locus YOL012C, strain htz1 0.906 | S. cerevisiae deletion strains, locus YOL147C, strain pex11, hits give low values 0.988 | S. cerevisiae deletion strains, locus YOR001W, strain rrp6, hits give low values 0.976 | S. cerevisiae deletion strains, locus YOR061W, strain CKA2, hits give low values 0.997 | S. cerevisiae deletion strains, locus YOR069W, strain VPS5, hits give low values 1 | S. cerevisiae deletion strains, locus YOR070C, strain gyp1, hits give low values 1.01 | S. cerevisiae deletion strains, locus YOR080W, strain dia2, hits give low values 0.996 | S. cerevisiae deletion strains, locus YOR083W, strain WHI5, hits give low values 0.98 | S. cerevisiae deletion strains, locus YOR106W, strain vam3, hits give low values 1.03 | S. cerevisiae deletion strains, locus YOR136W, strain idh2, hits give low values 1.01 | S. cerevisiae deletion strains, locus YOR144C, strain elg1, hits give low values 0.979 | S. cerevisiae deletion strains, locus YOR184W, strain ser1, hits give low values 1.02 | S. cerevisiae deletion strains, locus YOR231W, strain MKK1, hits give low values 0.998 | S. cerevisiae deletion strains, locus YOR265W, strain rbl2, hits give low values 1.01 | S. cerevisiae deletion strains, locus YOR270C, strain vph1, hits give low values 0.896 | S. cerevisiae deletion strains, locus YOR290C, strain snf2, hits give low values 1.02 | S. cerevisiae deletion strains, locus YOR316C, strain cot1, hits give low values 0.987 | S. cerevisiae deletion strains, locus YPL051W, strain arl3, hits give low values 1.02 | S. cerevisiae deletion strains, locus YPL078C, strain atp4, hits give low values 1.01 | S. cerevisiae deletion strains, locus YPL106C, strain sse1, hits give low values 1.05 | S. cerevisiae deletion strains, locus YPL240C, strain hsp82, hits give low values 0.997 | S. cerevisiae deletion strains, locus YPL241C, strain CIN2, hits give low values 0.992 | S. cerevisiae deletion strains, locus YPL256C, strain CLN2, hits give low values 0.997 | S. cerevisiae deletion strains, locus YPR119W, strain clb2, hits give low values 0.981 | S. cerevisiae deletion strains, locus YPR141C, strain kar3, hits give low values 1.01 | S. cerevisiae deletion strains, locus YPR163C, strain tif3, hits give low values 0.984 | S. cerevisiae deletion strains, locus YPR167C, strain met16, hits give low values 1 | S. cerevisiae deletion strains, strain wtn01, hits give low values 1.01 | S. cerevisiae strains, strain wild type, hits give low values 1

— PubChem BioAssay AID1159580 (chemical genetic matrix, 2015)
